# Measurements taken from PubChem BioAssay (EPA / NIEHS).
# “And” between values parts separate entries of the source, which are not always exact repeats. Equal values may be shown once. Records with an inconclusive call do not appear. The source holds several records for some structures; these can differ, active in one and inactive in another. The source made the active and inactive calls. The calls were made as follows, unless noted: active = hit-call score of the fitted dose curve at least 0.9, where 1 is the maximum; inactive = score below 0.9.
# Assays:
# [1] = TAMU_PeakParms_SingleDonor1434_QT: Texas A&M University (TAMU) 1.5-hr Human Induced Pluripotent Stem Cell (iPSC)-derived Cardiomyocytes Calcium (Ca+2) Flux Assay for Cardiotoxicity: QT (decay-rise ratio) (AID 2284235; active = hit-call score of the fitted dose curve at least 0.9, where 1 is the maximum)
# Summary of the method: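 Decay/rise ratio of calcium-flux fluorescence scored after 90 min exposure (37C) of donor 1434 iPSC cardiomyocytes to 0.2–100 uM (0.5% DMSO). Beat-cessation and severe-notch points removed; POD is EC05, a 5% rise over DMSO.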
# [2] = read-out: Interleukin 17A (IL17A), IL17A (gene 3605); experiment: BSK_BT_xIL17A: BioMAP Diversity Plus: BT Assay for Interleukin 17A (IL17A) Biomarker Activity (AID 2284229); settings: primary human B cells with PBMC
# Summary of the method: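 Luminex xMAP quantification of secreted IL-17A after 24 h chemical exposure of a primary human B cell/PBMC co-culture. Signal increases fitted relative to DMSO negative control.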
# [3] = read-out: Tumor necrosis factor (Homo sapiens) (UniProt P01375); experiment: BSK_BT_xTNFa: BioMAP Diversity Plus: BT Assay for Tumor necrosis factor alpha (TNF-alpha) Biomarker Activity (AID 2284230); settings: primary human B cells with PBMC
# Summary of the method: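 B cells with PBMC in co-culture, dosed and sampled at 24 h; secreted TNF-alpha measured by Luminex xMAP bead assay. Activity fitted in the gain direction against DMSO as negative control and baseline.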
# [4] = read-out: Vascular cell adhesion molecule 1 (VCAM1), VCAM1 (gene 7412); experiment: BSK_MyoF_VCAM1: BioMAP Diversity Plus: MyoF Assay for Vascular cell adhesion molecule 1 (VCAM1) Biomarker Activity (AID 2284231); settings: primary human lung fibroblasts
# Summary of the method: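 ELISA readout of VCAM-1 on human lung fibroblast cultures 24 hours after dosing, analyzed for signal gain relative to DMSO. Overt cytotoxicity was checked by sulforhodamine B total-protein staining in parallel cultures.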
# [5] = read-out: Collagen I, COL1A1 (gene 1277); experiment: BSK_MyoF_CollagenI: BioMAP Diversity Plus: MyoF Assay for Collagen I Biomarker Activity (AID 2284238); settings: primary human lung fibroblasts
# Summary of the method: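 Collagen I levels measured by ELISA on human lung fibroblast cultures 24 h post-dosing, with curve fitting in the positive direction relative to DMSO; SRB staining of parallel wells marked cytotoxicity.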
# [6] = read-out: Collagen III, COL3A1 (gene 1281); experiment: BSK_MyoF_CollagenIII: BioMAP Diversity Plus: MyoF Assay for Collagen III Biomarker Activity (AID 2284239); settings: primary human lung fibroblasts
# Summary of the method: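 Collagen III biomarker quantified by ELISA in human lung fibroblast cultures 24 h after dosing. Activity fitted in the positive direction against DMSO as baseline.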
# [7] = read-out: Interleukin 17F (IL17F), IL17F (gene 112744); experiment: BSK_BT_xIL17F: BioMAP Diversity Plus: BT Assay for Interleukin 17F (IL17F) Biomarker Activity (AID 2284243); settings: primary human B cells with PBMC
# Summary of the method: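 Human B cells co-cultured with PBMC; secreted IL-17F quantified by LumineX xMAP 24 hours after chemical dosing. Activity fitted in the positive direction against DMSO negative control as baseline.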
# [8] = read-out: Actin alpha 1 (ACTA1), ACTA1 (gene 58); experiment: BSK_MyoF_ACTA1: BioMAP Diversity Plus: MyoF Assay for Actin alpha 1 (ACTA1) Biomarker Activity (AID 2284244); settings: primary human lung fibroblasts
# Summary of the method: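 ELISA read-out of a-SMA in primary human lung fibroblast cultures, 24 h post-dosing. Activity scored in the positive direction versus DMSO baseline.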
# [9] = read-out: Interleukin 2 (IL2), IL2 (gene 3558); experiment: BSK_BT_xIL2: BioMAP Diversity Plus: BT Assay for Interleukin 2 (IL2) Biomarker Activity (AID 2284245); settings: primary human B cells with PBMC
# Summary of the method: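 Readout: supernatant IL-2 via Luminex xMAP after 24 h chemical dosing of a B cell/PBMC primary human co-culture. DMSO serves as negative control and baseline; increases in signal were fitted.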
# [10] = read-out: Basic fibroblast growth factor (bFGF), FGF2 (gene 2247); experiment: BSK_MyoF_bFGF: BioMAP Diversity Plus: MyoF Assay for Basic fibroblast growth factor (bFGF) Biomarker Activity (AID 2284246); settings: primary human lung fibroblasts
# Summary of the method: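 Primary human lung fibroblast culture, 24 h compound exposure; ELISA read-out of bFGF. Positive-direction fit vs DMSO baseline. Cytotoxicity: SRB stain (0.1% SRB, 10% TCA fixation, 560 nm) in parallel wells.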
# [11] = read-out: Collagen IV, COL4A1 (gene 1282); experiment: BSK_MyoF_CollagenIV: BioMAP Diversity Plus: MyoF Assay for Collagen IV Biomarker Activity (AID 2284247); settings: primary human lung fibroblasts
# Summary of the method: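 ELISA read-out of Collagen IV in lung fibroblast cultures, 24 h post-dosing; gain of signal relative to DMSO vehicle baseline defines activity.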
# [12] = read-out: Monokine induced gamma interferon (MIG), CXCL9 (gene 4283); experiment: BSK_KF3CT_MIG: BioMAP Diversity Plus: KF3CT Assay for Monokine induced gamma interferon (MIG) Biomarker Activity (AID 2284248); settings: primary human keratinocytes with fibroblasts
# Summary of the method: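 Parallel cultures were stained with SRB (560 nm) to check cytotoxicity. MIG was quantified by ELISA in a primary human skin keratinocyte/fibroblast co-culture 24 h post-dosing, with gain of signal fitted relative to DMSO.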
# [13] = UKN4_HCS_LUHMES_cell_viability: Viability Assessment in the University of Konstanz (UKN) Leist Lab Neurite Outgrowth Assay in human LUHMES cells (UKN4) (AID 2284232)
# Summary of the method: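 Day-2 differentiated LUHMES, 30000 cells/well, dosed ~30 min–2 h post-seeding; 24 h treatment incl. staining; Hoechst H-33342 + calcein-AM at 23.5 h; HCS imaging; DMSO-normalized, bidirectional fit.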
# [14] = UKN2_HCS_IMR90_cell_viability: Viability Assessment in the University of Konstanz (UKN) Leist Lab Neural Crest Cell Migration Assay in human induced IMR90 Pluripotent Stem Cells (UKN2) (AID 2284233);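 also: cells exposed to compound for 24 h after a 24 h migration phase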
# Summary of the method: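 Viability read as calcein-AM fluorescence by high-content imaging, Hoechst co-stain, 30 min. Human iPSC (IMR90) neural crest cells had migrated 24 h into stopper-defined gaps before 24 h chemical exposure. Fitted bidirectionally relative to DMSO.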
# [15] = CCTE_Mundy_HCI_Cortical_NOG_NeuronCount: CCTE's Neurite Outgrowth Assay in rat cortical cells for Neuron Count, Mundy Lab (AID 2284236; active = hit-call score of the fitted dose curve at least 0.9, where 1 is the maximum;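 also: neurons counted by imaging betaIII-tubulin and Hoechst stained cortical cells; cells exposed to compound for about 48 hours before fixation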)
# Summary of the method: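 Read-out: neuron number by high-content imaging of betaIII-tubulin (Alexa Fluor-488) and Hoechst-labelled rat primary cortical cells.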
# [16] = CCTE_Mundy_HCI_hNP1_Casp3_7: CCTE's Caspase-Glo 3/7 Assay in human neuroprogenitor cells for Apoptosis, Mundy Lab (AID 2284240)
# Summary of the method: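 Luminescent caspase-3/7 readout, 26.5 h post-dose, in human neural progenitor cells from WA09 embryonic stem cells. Cells grew 40–44 h at 37 °C, 5% CO2 before chemical addition. Activity analysed as signal increase over DMSO baseline.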
# [17] = TAMU_HCS_1.5hr_SingleDonor1434_Cytotoxicity: Cytotoxicity Assessment using High-content Screening (HCS) Fluorescent Imaging for the Texas A&M University (TAMU) 1.5-hr Human Induced Pluripotent Stem Cell (iPSC)-derived Cardiotoxicity Assay (AID 2284234; active = hit-call score of the fitted dose curve at least 0.9, where 1 is the maximum)
# Summary of the method: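 Nuclear counts from Hoechst 33342 imaging define cytotoxicity here, with EC10 (10% cell-count loss relative to DMSO) as point of departure. iPSC cardiomyocytes received 0.2-100 uM test chemical in 0.5% DMSO for 1.5 h at 37 C.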
# [18] = CCTE_Mundy_HCI_Cortical_NOG_BPCount: CCTE's Neurite Outgrowth Assay in rat cortical cells for Branch Point Count, Mundy Lab (AID 2284237);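 also: branch points counted about two days after chemical exposure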
# Summary of the method: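 Measured 50.33 h after dosing, this morphology endpoint uses rat primary cortical cultures labelled for betaIII-tubulin. Branch points are quantified by high-content imaging, with DMSO as negative control and baseline.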
# [19] = CCTE_Mundy_HCI_hNP1_CellTiter: CCTE's Cell Titer-Glo 2 Assay in human neuroprogenitor cells for Viability, Mundy Lab (AID 2284241; active = hit-call score of the fitted dose curve at least 0.9, where 1 is the maximum;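 as to AC50: a hit is a drop in ATP luminescence versus DMSO meaning reduced viability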)
# Summary of the method: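 Viability read as luminescent ATP content (CellTiter-Glo, 30 min room temperature) twenty-four hours after dosing, relative to DMSO. Cells: WA09-derived hNP1 neuroprogenitors on poly-L-ornithine/laminin, plated 40 to 44 hours before chemical.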
# [20] = CCTE_Mundy_HCI_Cortical_Synap_Neur_Matur_NeuronCount: CCTE's Synaptogenesis and Neurite Maturation Assay in rat cortical cells for Neuron Count, Mundy Lab (AID 2284242; active = hit-call score of the fitted dose curve at least 0.9, where 1 is the maximum;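 as to AC50: neuron number from Hoechst nuclei and MAP2 staining by high-content imaging; hits reduce neuron count versus DMSO baseline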)
# Summary of the method: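 Rat cortical cultures; AraC DIV 5; chemical dosing + media change DIV 7 to DIV 12 (288.33 h readout). Fix, Hoechst, anti-MAP2/anti-synaptophysin immunostain; HCI neuron count vs DMSO baseline.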
# Tumor necrosis factor (Homo sapiens), sequence (P01375 whole entry, looked up): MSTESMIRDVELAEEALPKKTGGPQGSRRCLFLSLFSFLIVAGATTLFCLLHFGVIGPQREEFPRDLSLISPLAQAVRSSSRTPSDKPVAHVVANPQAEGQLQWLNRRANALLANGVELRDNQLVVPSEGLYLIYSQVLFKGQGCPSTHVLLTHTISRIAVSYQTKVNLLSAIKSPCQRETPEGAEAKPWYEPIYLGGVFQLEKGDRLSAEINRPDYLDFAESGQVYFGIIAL
structure (smiles),measurement,setting,value
c1ccc2c(c1)ccc1ccccc12,outcome,[1],inactive
NCC(F)(F)C(F)(F)C(F)(F)C(F)(F)C(F)(F)C(F)(F)C(F)(F)F,outcome,[2],inactive
same,outcome,[3],inactive
same,outcome,[4],inactive
same,outcome,[5],inactive
same,outcome,[6],inactive
same,outcome,[7],inactive
same,outcome,[8],inactive
same,outcome,[9],inactive
same,outcome,[10],inactive
same,outcome,[11],inactive
same,outcome,[12],inactive
c1ccc2cc3c(ccc4ccccc43)cc2c1,outcome,[1],inactive
FC(F)(I)C(F)(F)C(F)(F)C(F)(F)C(F)(F)C(F)(F)I,AC50,[3],21.2 µM (active) [middle of 5 runs]
same,AC50,[4],5.28 µM (active) [middle of 5 runs]
same,AC50,[5],4.42 µM (active) [middle of 5 runs]
same,AC50,[6],4.38 µM (active) [middle of 5 runs]
same,AC50,[10],8.27 µM (active) [middle of 5 runs]
same,outcome,[11],inactive
same,AC50,[12],9.38 µM (active) [middle of 5 runs]
CN1CCC[C@H]1c1cccnc1,outcome,[13],inactive
same,outcome,[14],inactive
same,outcome,[15],inactive
same,outcome,[16],inactive
C[C@@H]1C[C@H]2[C@@H]3CCC4=CC(=O)C=C[C@]4(C)[C@@]3(F)[C@@H](O)C[C@]2(C)[C@@]1(O)C(=O)COP(=O)(O)O,AC50,[2],0.1 µM (active)
same,AC50,[3],245 nM (active) and 100 nM (active)
same,outcome,[4],inactive
same,outcome,[5],inactive
same,outcome,[6],inactive
same,AC50,[7],0.277 µM (active)
same,outcome,[7],inactive
same,AC50,[8],267 nM (active)
same,outcome,[8],inactive
same,AC50,[9],807 nM (active) and 148 nM (active)
same,outcome,[10],inactive
same,outcome,[11],inactive
same,outcome,[12],inactive
CCCCCCCCCCCCCC[N+](C)(C)C,AC50,[2],1.48 µM (active)
same,AC50,[3],2.59 µM (active)
same,AC50,[4],3.84 µM (active)
same,AC50,[5],1.5 µM (active)
same,AC50,[6],1.85 µM (active)
same,AC50,[7],2.26 µM (active)
same,AC50,[8],2310 nM (active)
same,AC50,[9],1.67 µM (active)
same,AC50,[10],4.65 µM (active)
same,AC50,[11],5.43 µM (active)
OCCC(F)(F)C(F)(F)C(F)(F)C(F)(F)C(F)(F)C(F)(F)F,AC50,[2],43.1 µM (active)
same,outcome,[2],inactive
same,AC50,[3],41.4 µM (active)
same,outcome,[3],inactive
same,outcome,[4],inactive
same,AC50,[5],54.6 µM (active)
same,outcome,[5],inactive
same,outcome,[6],inactive
same,outcome,[16],inactive
same,AC50,[7],5.95 µM (active)
same,outcome,[7],inactive
same,outcome,[8],inactive
same,outcome,[9],inactive
same,outcome,[10],inactive
same,outcome,[11],inactive
same,outcome,[12],inactive
c1ccc2c(c1)Cc1ccccc1-2,outcome,[1],inactive
CC#C[C@]1(O)CC[C@H]2[C@@H]3CCC4=CC(=O)CCC4=C3[C@@H](c3ccc(N(C)C)cc3)C[C@@]21C,outcome,[13],inactive
same,AC50,[14],16.5 µM (active) and 8.62 µM (active)
same,outcome,[17],inactive
same,AC50,[15],69.2 µM (active) and 15 µM (active)
same,AC50,[18],26.2 µM (active) and 24.2 µM (active)
same,AC50,[16],13.5 µM (active) and 18.4 µM (active)
same,AC50,[19],27.4 µM (active) and 21.6 µM (active)
same,AC50,[20],22.9 µM (active) and 25.2 µM (active)
C=C(C)C(=O)OCCC(F)(F)C(F)(F)C(F)(F)C(F)(F)C(F)(F)C(F)(F)F,outcome,[2],inactive
same,outcome,[3],inactive
same,outcome,[4],inactive
same,outcome,[5],inactive
same,outcome,[6],inactive
same,outcome,[16],inactive
same,outcome,[19],inactive
same,outcome,[7],inactive
same,outcome,[8],inactive
same,outcome,[9],inactive
same,outcome,[10],inactive
same,outcome,[11],inactive
same,outcome,[12],inactive
OCCC(F)(F)C(F)(F)C(F)(F)C(F)(F)C(F)(F)C(F)(F)C(F)(F)C(F)(F)F,AC50,[2],44.1 µM (active) and 43.9 µM (active)
same,AC50,[3],45.5 µM (active) and 41.3 µM (active)
same,AC50,[4],13.4 µM (active) and 9.75 µM (active)
same,AC50,[5],19.8 µM (active) and 17.2 µM (active)
same,AC50,[6],14.5 µM (active) and 10 µM (active)
same,outcome,[16],inactive
same,outcome,[19],inactive
same,AC50,[7],22.9 µM (active) and 36.3 µM (active)
same,AC50,[8],14.6 µM (active) and 15.1 µM (active)
same,AC50,[9],23.6 µM (active) and 28.4 µM (active)
same,AC50,[10],17.4 µM (active) and 10.7 µM (active)
same,outcome,[11],inactive
same,AC50,[12],21.4 µM (active) and 23.7 µM (active)
CC1=C(/C=C/C(C)=C/C=C/C(C)=C/C(=O)O)C(C)(C)CCC1,AC50,[13],48 µM (active)
same,outcome,[14],inactive
same,outcome,[15],inactive
same,outcome,[16],inactive
same,outcome,[20],inactive
